About 1,200 (3.2%) of roughly 38,000 compounds showed an effect of 50% or more. The median lay at about -58%. The sample as a whole holds a higher share of strong results than the screen did.

The assay concerns Plasmodium falciparum. The assay is described as follows: Calibr Malaria Delayed Death Assay SOP. The class given is functional, organism-based. Set-up: scale not given: in the data most compounds retested in dose-response had high values. To be noted: concentration 4.99e-06 (unit not given; other assays of the set use mol/L).
With `Fc1cccc(Cl)c1CNCCCOc1ccccn1`, the “Percent Effect” value was 9.624%.
As for `C[C@]1(O)CN(CCC(N)=O)CC[C@@H]1Oc1cccc(F)c1`, the “Percent Effect” value is -45.94%.
For `Cc1c[nH]c(CN2CCCCC2CCn2ccnc2C)c(C)c1=O` (stereo unspecified), the “Percent Effect” value is recorded as -167.9%.
With `Cc1cc(CN2CCC(CNS(=O)(=O)c3ccccc3Cl)CC2)c(C)o1` the figure was 52.45%; with `O=C(C1CCOC1)N1C[C@H]2CN(Cc3ccncc3)C(=O)[C@H]2C1.O=C(O)C(F)(F)F` (stereo partly specified), -110.3%; with `CCC(O)Cn1cc(C2=CCN(Cc3ccc(OC)cc3)CC2)cn1` (stereo unspecified), 67.35%.
Then `Clc1ccccc1C1(c2ccnc(-c3ncccn3)n2)CCNCC1`, with -58.98%; and `Cc1ccc(CN2CCN(CC(=O)Nc3ccc4nsnc4c3)CC2)o1`, with -102.5%; and `CN1CCN(Cc2ccccc2CNC(=O)c2cc(Br)ccc2F)CC1`, with 76.59%.
With `CCn1nc(C)c2nc(C(C)C)nc(NCc3ccccn3)c21` the figure was 36.29%; with `CCN(Cc1cccc2c1OCO2)C(=O)NC1CC1`, -37.14%; with `O=C(CCn1ccc2ccc(Br)cc21)/N=c1\[nH]nc(C2CCCO2)s1` (stereo unspecified), -91.4%.
With `Fc1cccc(N2CCCC3(CN(Cc4ccccn4)CCO3)C2)c1.O=C(O)C(F)(F)F.O=C(O)C(F)(F)F.O=C(O)C(F)(F)F` (stereo unspecified), the “Percent Effect” value is listed as -90.59%.
With `Cc1ccc(-c2cn[nH]c2C2CCCN(c3ncccn3)C2)cc1` (stereo unspecified) the figure was -2.919%.
Then `Cc1nc(C)c2c(n1)CCN(Cc1nccn1C)CC2.O=C(O)C(F)(F)F`, with -117.5%.
With `Fc1ccc(OCCCN2CCCC(Cn3cncn3)C2)cc1` (stereo unspecified) the figure was -24.19%; with `COCC(=O)NCC1CCN(Cc2ccsc2)CC1`, -175%; with `CCn1cc(CN2CCC(c3[nH]ncc3S(C)(=O)=O)C2)cn1` (stereo unspecified), -50.8%.
Regarding `NC(=O)C1CCN(c2nccc(-c3c[nH]nc3C3CCCCC3)n2)CC1`, the “Percent Effect” value is 12.3%.
As to `O=C(O)C(F)(F)F.O=C(c1ccnnc1)N1C[C@@H]2C[C@@H](c3nc(C4CC4)cs3)O[C@@H]2C1`, the “Percent Effect” value is given as -41.35%.
With `CC(=O)c1cc2ncc(C(=O)NC3CC3)cc2[nH]1`, the “Percent Effect” value is recorded as -111.2%.
As for `Cn1cc(CN(C(=O)c2ccc3ncsc3c2)C2CC2)cn1`, the “Percent Effect” value is given as -137%.
Turning to `COCCNC(=O)N1CCCCC1CNC(=O)Nc1ccccc1` (stereo unspecified), the “Percent Effect” value was -90.53%.
For the molecule `CN1CCN(c2ccccc2CNC(=O)Cc2ccccc2F)CC1`, the “Percent Effect” value is 75.84%.
Then `CCc1ccc(OCC(O)CN2CCN(CC)CC2)cc1` (stereo unspecified), with -62.39%; and `Cc1nn2c(-c3cnn(C)c3)nnc2s1`, with -96.58%.
Then `CC(C)c1nccn1-c1cncc(C2CCCN(C3CCCCC3)C2)n1` (stereo unspecified), with 18.59%.
Then `COc1cc(N2C[C@H]3CCC[C@@H](CN4CCOCC4)[C@H]3C2)ncn1.O=C(O)C(F)(F)F`, with -88.21%; and `Cc1cccc(NC(=O)[C@@H]2CCCN2Cc2nc(C)c(C)o2)n1`, with -28.43%; and `O=c1cc(N2CCCCC2)cnn1CC(O)C(F)(F)F` (stereo unspecified), with -156.3%.
`Cc1c(C)n(-c2ccccn2)c2nc3c(c(N)c12)CCCC3`: the “Percent Effect” value is reported as 19.64%.
Then `CN(Cc1ccco1)[C@@H]1CN(Cc2ccncc2)C[C@@H]2CCCO[C@@H]21.O=C(O)C(F)(F)F.O=C(O)C(F)(F)F.O=C(O)C(F)(F)F`, with 7.341%; and `CS(=O)(=O)CCCNC(=O)Nc1sc2ccccc2c1Cl`, with -18.18%; and `CCCNC(=O)CCNc1cncc(-n2nc(C)cc2C)n1`, with -96.17%.
Then `CCn1cc(C2=CCN(CCCOc3ccccc3)CC2)cn1`, with 81.92%.
Then `Cn1ccnc1NC[C@@H]1CCC[C@@H]2CN(Cc3nccs3)C[C@@H]21.O=C(O)C(F)(F)F`, with -64.87%.
For `NCCC(Cc1ccccc1)c1ccco1` (stereo unspecified), the “Percent Effect” value was found to be 83.75%.
Then `CNCC[C@H]1CC(C)(C)Oc2ccc(OC)cc21`, with 72.51%; and `Cc1ncsc1C(=O)NCCNc1ncccc1C#N`, with -35.74%.
In the case of `CC(C)NC(=O)CN1CCCNCC1`, the “Percent Effect” value is -82.69%.
Then `Cc1cccc(CNC2CCCc3c2cnn3C)c1.Cl` (stereo unspecified), with -40.76%.
With `O=S(=O)(NCCCn1cccn1)c1ccc2c(c1)CCC2` the figure was -131.9%; with `Cc1cccn2cc(CNCc3cccc4c3OCCCO4)nc12`, 52.57%.
As to `C=C/C=c1\c(=C/C)oc2c(NCc3ccccc3)ncnc12`, the “Percent Effect” value is on record as -45.75%.
Consider `Oc1ccc(Cl)cc1CNCc1cccc(C(F)(F)F)c1`, for which the “Percent Effect” value turned out to be 88.68%.
For `CN(C)[C@@H]1CCN(c2ncccn2)[C@H]1Cc1ccncc1.O=C(O)C(F)(F)F.O=C(O)C(F)(F)F`, the “Percent Effect” value was -10.95%.
With `CC(C)N1C[C@@H](CO)[C@H](c2ccccc2)S1(=O)=O` the figure was -2.146%; with `O=C(Nc1cnc(Oc2ccccc2)nc1)C1CC1`, -34.92%; with `C[C@@H]1CN(Cc2cn(C)nc2-c2ccccc2F)C[C@H](C)O1`, -119.2%.
Regarding `CCn1ncnc1CN1CCc2[nH]cnc2C1Cc1ccccc1` (stereo unspecified), the “Percent Effect” value amounted to -69.64%.
With `CNc1cc(C)nc(-c2cc(NCCO)nc3[nH]ccc23)n1` the figure was -113.9%; with `CC(Cn1cccn1)NC(=O)N1CCN(Cc2ccco2)CC1` (stereo unspecified), -74.02%.
With `O=C(O)C(F)(F)F.O=C(O)C(F)(F)F.c1ccc(CN2C[C@H]3CCC[C@@]3(COCC3CC3)C2)nc1` the figure was -73.03%.
With `CCOc1ccnc(N2CCCN(c3nc(C4CC4)ns3)CC2)n1` the figure was 50.17%; with `CCc1ncc2c(n1)CN(CC(=O)Nc1ccc(Cl)cn1)CC2`, 58.18%.
Consider `CN1CCN(C2CCN(CCOc3ccccc3F)CC2)C1=O`, for which the “Percent Effect” value was -15.81%.
Then `O=S(=O)(c1cc2ccccc2o1)N1CCCC1`, with -30.68%; and `CCC(CO)N(CC=C(C)C)Cc1ccsc1` (stereo unspecified), with 20.66%.
With `CN1CCCN(c2nccc(-c3c[nH]c4ccc(Br)cc34)n2)CC1` the figure was 40.41%.
With `CN(Cc1cncnc1)[C@@H]1CN(Cc2ccco2)C[C@@H]2CCCO[C@@H]21.O=C(O)C(F)(F)F.O=C(O)C(F)(F)F`, the “Percent Effect” value is reported as -10.65%.
With `CC(C)Oc1ncnc2c1CCN(Cc1ccoc1)CC2.O=C(O)C(F)(F)F` the figure was 29.43%.
In the case of `Cc1nc(CN2CCC3(CCN(Cc4cnn(C)c4)CC3)C2=O)cs1.O=C(O)C(F)(F)F.O=C(O)C(F)(F)F`, the “Percent Effect” value is on record as -122%.
With `CN(C)CCN(C)C[C@@H]1CN(Cc2cccc(O)c2)C[C@@H]1CO` the figure was -40.55%.
With `Cc1nc(N2CCCC2)nc2c1CN(C(C)C)CC2.O=C(O)C(F)(F)F`, the “Percent Effect” value was -39.09%.
Then `COC(=O)c1ccc(N2CCN(CC(=O)NC(N)=O)C(C)C2)cc1` (stereo unspecified), with -25.15%; and `CCNc1ncc2c(n1)CN(c1ccc(OC(F)(F)F)cc1)C2=O`, with 14.47%.

These data come from ChEMBL document CHEMBL3988442, “University of Dundee, Small-Polar-MMV Screening Library” (2021).
